{"source": "PubChem BioAssay (NCI)", "note": "Values joined by “and” are separate entries in the source; they are usually repeats but may differ in a detail not shown here. Identical values can stand only once. This is part of a sample that, as a whole, favours compounds with a hit. Of some 83,000 tested, about 20% had one in any assay.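 Note: values are percent growth. 100 is the growth of untreated cells, values between 100 and 0 indicate rising inhibition; between -100 and 0 indicates cell death.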 Some structures have more than one record in an assay (separate samples or runs), and their calls can disagree. Active and inactive are the calls of the source. The calls were made as follows: active = growth percent below 10; inactive = the rest."}
{"test_system": "UACC-62 melanoma", "assay": "NCI-60 one-dose screen, 48 h (100 = growth as untreated, 0 = no growth, -100 = all killed)", "details": "10 µM unless noted"}
{"smiles": "CC(=O)OC(C)C(=O)NCC(C)O", "note": "(centres undefined)", "growth": "122% (inactive)"}
{"smiles": "Nc1cc(N)c(N)cc1N", "growth": "-40.3% (active)"}
{"smiles": "c1ccc(CNCCNCc2ccccc2)cc1", "growth": "105% (inactive)"}
{"smiles": "CC(=O)NCC(=O)c1ccc([N+](=O)[O-])cc1", "growth": "101% (inactive)"}
{"smiles": "O=C(O)CCCl", "growth": "110% (inactive)"}
{"smiles": "Oc1ccc(Cc2ccccc2Cl)c(O)c1", "growth": "85.7% (inactive)"}
{"smiles": "COc1ccc(Nc2ccc3ccccc3c2)cc1", "growth": "62.1% (inactive)"}
{"smiles": "Cc1cc(-c2ccc(N=Nc3ccc4c(S(=O)(=O)O)cc(S(=O)(=O)O)c(N)c4c3O)c(C)c2)ccc1N=Nc1ccc2c(S(=O)(=O)O)cc(S(=O)(=O)O)c(N)c2c1O", "growth": "77.3% (inactive)"}
{"smiles": "CCCCCCCCCCCCCCCc1ccc(N)c(OC2OC(CO)C(O)C(O)C2O)c1", "note": "(centres undefined)", "growth": "76.3% (inactive)"}
{"smiles": "CC1=C/C(O)CC(=O)Cc2nc(co2)C(=O)N2CCC=C2C(=O)OC(C(C)C)C(C)/C=C\\C(=O)NC/C=C\\1", "note": "(centres undefined)", "growth": "84.9% (inactive)"}
{"smiles": "Cl", "growth": "105% (inactive)"}
{"smiles": "CCCCOC(=O)/C=C\\C(=O)NC(N)=O", "growth": "79.1% (inactive)"}
{"smiles": "Cn1cnc([N+](=O)[O-])c1Sc1ncn[nH]1", "growth": "108% (inactive)"}
{"smiles": "CCCCCCCCCCCCCCCCC(C(=O)O)C(O)(CC(=O)O)C(=O)O", "note": "(centres undefined)", "growth": "108% (inactive) and -70.3% (active)"}
{"smiles": "CCc1cc(C)cc(O)c1", "growth": "108% (inactive)"}
{"smiles": "c1ccc2c(c1)OC1OC2Oc2ccccc21", "growth": "92.5% (inactive)"}
{"smiles": "CC(C)NC(=O)N/C=C(\\C#N)C(N)=O", "growth": "101% (inactive)"}
{"smiles": "O=[N+]([O-])c1cccc(SSc2cccc([N+](=O)[O-])c2)c1", "growth": "94.2% (inactive)"}
{"smiles": "O=C1NC(N/N=C\\C(O)C(O)C(O)CO)=N/C1=C/c1ccc(Cl)cc1", "note": "(centres undefined)", "growth": "3.82% [100 µM] (active) and -100% [100 µM] (active) and 32.5% [100 µM] (inactive)"}
{"smiles": "CC(C)C(C)(C)c1ccc(O)cc1", "growth": "101% (inactive)"}
{"smiles": "ClCCOCCOc1ccc(C2CCCCC2)cc1", "growth": "98.6% (inactive)"}
{"smiles": "Cc1cc2ccccc2cn1", "growth": "92.5% (inactive) and 95.2% (inactive)"}
{"smiles": "OC1COC(OCc2ccccc2)C(O)C1O", "note": "(centres undefined)", "growth": "106% (inactive)"}
{"smiles": "OCC1OC(O)C(O)C(O)C1O", "note": "(centres undefined)", "growth": "117% (inactive)"}
{"smiles": "NC1CCC(C(=O)O)CC1", "note": "(centres undefined)", "growth": "97.7% (inactive) and 101% (inactive)"}
{"smiles": "Nc1ccc2c(O)cc(S(=O)(=O)O)cc2c1", "growth": "93.7% (inactive) and 103% (inactive)"}
{"smiles": "CN1CNC(=O)NC1", "growth": "111% (inactive) and 107% (inactive)"}
{"smiles": "COc1ccc(N/C=C/C2=[N+](C)c3ccccc3C2(C)C)c(OC)c1", "growth": "92.9% (inactive)"}
{"smiles": "N#CC(C#N)N=Nc1cc(Cl)ccc1Cl", "growth": "99.1% (inactive)"}
{"smiles": "Nc1nc(N)c2[nH]cnc2n1", "growth": "84.3% (inactive)"}
{"smiles": "Cc1cc(-c2cc(C)c(O)c(C)c2)cc(C)c1O", "growth": "62.8% (inactive)"}
{"smiles": "Fc1ccc([I+]c2ccc(F)cc2)cc1", "growth": "82.5% (inactive)"}
{"smiles": "COc1cc(C(O)C2C(=O)OCC2C2(c3ccc4c(c3)OCO4)SCCCS2)cc(OC)c1OC", "note": "(centres undefined)", "growth": "87.5% (inactive)"}
{"smiles": "OCCN1CCCCCCC1", "growth": "101% (inactive)"}
